Test results reported in PubChem BioAssay (Tox21).
Results filed as inconclusive are left out. Where a call stands in place of a potency, no number is given. The source made the active and inactive calls. Calls come from the whole dose curve.

Assay: qHTS assay to identify small molecule agonists of the progesterone receptor (PR) signaling pathway - cell viability counter screen (AID 1346799); note: nearly all actives have a fitted effect of over 45% in size
Conditions: PR-UAS-bla HEK293T viability, CellTiter-Glo luminescence, 16 h; series mostly up to 92.4 µM
Source text: National Center for Advancing Translational Sciences [NCATS]
NIH Chemical Genomics Center [NCGC]
U.S. Environmental Protection Agency [EPA]
National Institutes of Environmental Health Sciences [NIEHS]
National Toxicology Program [NTP]
U.S. Food and Drug Administration [FDA]
Progesterone receptor (PR), a nuclear hormone receptor, plays an important role in development, metabolic homeostasis and reproduction. It is activated by the steroid hormone progesterone. Endocrine disrupting chemicals (EDCs) and their interactions with steroid hormone receptors like PR causes disruption of normal endocrine function. To identify the compounds that stimulate PR signaling, a PR-UAS-bla GripTite cell line i.e. PR-UAS-bla HEK293T (Invitrogen, Carlsbad, CA, USA) containing a beta-lactamase reporter gene under the control of an UAS response element was used to screen Tox21 10K compound library. The cytotoxicity of the Tox21 compound library against the PR-bla cell line was tested in parallel by measuring the cell viability using CellTiter-Glo assay in the same wells.
Tox21 Assay Protocol Summary:
PR-UAS-bla HEK293T cells were dispensed at 3,000 cells/5 uL of assay medium containing 2% charcoal stripped FBS per well into black wall/clear-bottom 1536-well plates using a Multidrop Combi (ThermoFisher Scientific, Waltham, MA) dispenser. After the assay plates were incubated at a 37C and 5% CO2 for 6 hr, 23 nL of compounds dissolved in DMSO, positive controls or DMSO only was transferred to the assay plate by a Pintool station (Kalypsys, San Diego, CA). The plates were incubated at 37C and 5% CO2 for 16 hr. Then 1 uL of LiveBLAzer B/G FRET substrate was added using a Flying Reagent Dispenser (FRD, Aurora Discovery, San Diego, CA), the plates were incubated at room temperature for 2 hours, and fluorescence intensity was measured by an Envision plate reader (PerkinElmer, Shelton, CT). For cell viability readout that measures cytotoxicity, 4 uL/well of CellTiter-Glo reagent was added into the assay plates using a FRD. After 30 min incubation at room temperature, the luminescence intensity in the plates was measured using a ViewLux (PerkinElmer) plate reader.
Potency is the fitted concentration of half-maximal effect.

| SMILES | Potency |
| --- | --- |
| CC(C)(C)c1ccc(CCC=O)cc1 | inactive |
| Cc1ccccc1CCO | inactive |
| CCOCCn1c(N2CCCN(C)CC2)nc2ccccc21 | inactive |
| CCCCOC(=O)C(C)Oc1ccc(Oc2ccc(C(F)(F)F)cn2)cc1 (stereo not given) | inactive |
| COc1cccc([C@H](O)C2CCN(CCc3ccc(F)cc3)CC2)c1OC | inactive |
| Cc1ccc(NC=O)c(C)c1 | inactive |
| C=CC(O)CCCCC (stereo not given) | inactive |
| COc1ccnc2c1CCCCC2S(=O)c1nc2ccccc2[nH]1 (stereo not given) | inactive |
| CCOC(=O)CC(O)(CC(=O)OCC)C(=O)OCC | inactive |
| CC(O)CN (stereo not given) | inactive |
| Cc1ccc2c(Cl)cc(Cl)c(O)c2n1 | inactive |
| C[Si](C)(C)O[Si](C)(C)O[Si](C)(C)C | inactive |
| O=C(O)c1cccc(C(=O)O)c1C(=O)O | 34.7 µM (active) |
| CCCc1ccc(OC)cc1 | inactive |
| O=C1c2ccccc2C(=O)C1c1ccc2cc(S(=O)(=O)O)cc(S(=O)(=O)O)c2n1 | 18.6 µM (active) |
| CC(C)(C(=O)O)c1ccc(C(O)CCCN2CCC(C(O)(c3ccccc3)c3ccccc3)CC2)cc1 (stereo not given) | inactive |
| CC1(C)[C@@H]2CC[C@]3(C2)[C@@H]1C(=O)CCC3(C)C | 27.3 µM (active) |
| CCCC(=O)OCc1ccccc1 | inactive |
| CC(C)=CCC[C@H](C)CCO | inactive |
| CC(C)CCCCCCCOC(=O)c1ccc(C(=O)OCCCCCCCC(C)C)c(C(=O)OCCCCCCCC(C)C)c1 | 42.6 µM (active) |

| SMILES | Potency |
| --- | --- |
| CC(CC(C#N)(c1ccccc1)C(C)C)N(C)C (stereo not given) | inactive |
| N#C[C@@H]1CC(F)(F)CN1C(=O)CNC1CC2CCC(C1)N2c1ncccn1 (stereo not given in full) | inactive |
| Nc1nc(Cl)nc2c1ncn2[C@H]1C[C@H](O)[C@@H](CO)O1 | inactive |
| COC(=O)/C=C/C(C)=C\C=C\C(C)=C\C=C\C=C(C)\C=C\C=C(C)\C=C\C(=O)O | inactive |
| O=c1[nH][nH]c2ccccc12 | inactive |
| COC(=O)c1cc(Cl)ccc1[N+](=O)[O-] | inactive |
| OCCc1ccncc1 | inactive |
| COc1ccc(CN(CCN(C)C)c2ncccn2)cc1 | inactive |
| O=C(O)c1ccccc1[N+](=O)[O-] | inactive |
| O=C1C=CCCC1 | inactive |
| O=C(O)CNc1ccccc1 | inactive |
| O=C(N[C@@H](Cc1ccccc1)[C@@H](O)C(=O)N1C[C@@H](O)[C@@H](O)C1)c1cc2cc(Cl)ccc2[nH]1 | inactive |
| CC(C)Cc1nccs1 | inactive |
| Clc1cccc(C(c2ccc3nc[nH]c3c2)n2ccnc2)c1 (stereo not given) | inactive |
| O=C1OC(=O)C2CC=CCC12 (stereo not given) | inactive |
| CCC[Si](OC)(OC)OC | inactive |
| CCCC1CCCC(=O)O1 (stereo not given) | inactive |
| CC(C)(C)c1cc(C=O)cc(C(C)(C)C)c1O | inactive |
| CCC(C)C1N=C(C)C(C)S1 (stereo not given) | inactive |
| CCc1ccc(C(=O)C(C)CN2CCCCC2)cc1 (stereo not given) | inactive |
